# Laboratory results from PubChem BioAssay (NCATS).
# Where “and” joins values, the source holds several entries; their conditions need not be identical. Equal values may be shown once. Records with an inconclusive call do not appear. Calls of active or inactive are those of the source. Unless noted, the call rests on the fitted dose curve; in most records, active means well fitted curve in the direction sought with a large enough effect; inconclusive means small, poorly fitted or top-dose-only effect, or another doubt; inactive means no such curve, though single readings can be large; an effect the other way counts as inactive or inconclusive.
# Legend:
# [1] = biological target: Cytochrome P450 2C9 (Homo sapiens) (UniProt P11712); experiment: qHTS Assay for Inhibitors and Substrates of Cytochrome P450 2C9 (AID 883); further: nearly all actives have a fitted effect of over 60% in size; further: potency means the concentration at half of the fitted maximal effect
# Sequence of Cytochrome P450 2C9 (Homo sapiens) (P11712 whole entry, looked up): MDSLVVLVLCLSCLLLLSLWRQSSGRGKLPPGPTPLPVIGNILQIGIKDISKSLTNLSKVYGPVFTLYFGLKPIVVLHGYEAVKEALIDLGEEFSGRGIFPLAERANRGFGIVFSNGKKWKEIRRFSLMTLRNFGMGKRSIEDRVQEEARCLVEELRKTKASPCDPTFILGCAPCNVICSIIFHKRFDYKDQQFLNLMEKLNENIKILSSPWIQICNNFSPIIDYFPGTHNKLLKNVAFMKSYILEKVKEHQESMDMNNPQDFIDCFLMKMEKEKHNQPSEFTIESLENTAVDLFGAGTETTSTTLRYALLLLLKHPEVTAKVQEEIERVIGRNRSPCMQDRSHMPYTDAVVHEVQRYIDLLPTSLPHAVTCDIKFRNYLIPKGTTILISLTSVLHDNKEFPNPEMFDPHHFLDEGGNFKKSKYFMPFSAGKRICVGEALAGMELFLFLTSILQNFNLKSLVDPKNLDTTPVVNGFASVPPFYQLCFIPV
# Method in brief: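 Human CYP2C9 (10nM) hydroxylated Luciferin-H (100uM, at its KM) to luciferin in 25mM KPO4. Compound was preincubated 10 min at 37C, then NADPH regeneration started a 60 min reaction at 37C. Luminescence was read after detection reagent, normalized to 57uM sulphaphenazole.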
# [2] = biological target: Cytochrome P450 2C19 (Homo sapiens) (UniProt P33261); experiment: qHTS Assay for Inhibitors and Substrates of Cytochrome P450 2C19 (AID 899); further: potency means the concentration at half of the fitted maximal effect; nearly all actives have a fitted effect of over 60% in size
# Sequence of Cytochrome P450 2C19 (Homo sapiens) (P33261 whole entry, looked up): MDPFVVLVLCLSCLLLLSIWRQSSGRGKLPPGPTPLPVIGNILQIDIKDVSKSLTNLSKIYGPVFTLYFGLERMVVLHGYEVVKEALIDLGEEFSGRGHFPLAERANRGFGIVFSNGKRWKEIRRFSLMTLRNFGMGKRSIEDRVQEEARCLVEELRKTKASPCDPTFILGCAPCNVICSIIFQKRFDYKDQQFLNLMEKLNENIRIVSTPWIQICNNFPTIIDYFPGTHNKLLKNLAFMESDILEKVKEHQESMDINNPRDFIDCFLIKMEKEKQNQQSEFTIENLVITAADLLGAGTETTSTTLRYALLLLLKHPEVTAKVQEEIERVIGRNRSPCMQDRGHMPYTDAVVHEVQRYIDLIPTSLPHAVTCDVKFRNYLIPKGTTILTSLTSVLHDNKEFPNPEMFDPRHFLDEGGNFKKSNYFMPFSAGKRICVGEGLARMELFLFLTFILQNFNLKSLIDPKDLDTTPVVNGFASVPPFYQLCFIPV
# Method in brief: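 Human CYP2C19 (5nM) with Luciferin-H EGE at 10uM (its KM) in 50mM KPO4 was preincubated with compound for 10 min at 37C. NADPH regeneration started a 60 min 37C reaction. Luciferin was read by luminescence, normalized to 57uM ketoconazole.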
# [3] = Cell Viability - MRC5 (AID 434; calls by dose curve;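 further: potency means the concentration at half of the fitted maximal effect; cells exposed to compound for 40 hours at 37 °C; potency reflects cytotoxicity seen as loss of intracellular ATP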); details: MRC5 lung fibroblast viability, qHTS
# Method in brief: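 Decrease in intracellular ATP, quantified by luciferase light output, reflects compound toxicity toward MRC5 cells exposed for 40 hr in complete culture medium. Concentration-response curves, scaled between DMSO and 100 uM tamoxifen, gave AC50 values.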
# [4] = Cell Viability - SK-N-SH (AID 435; calls by dose curve;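 further: potency means the concentration at half of the fitted maximal effect; compound exposure lasted 40 h at 37 °C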); details: SK-N-SH neuroblastoma cell viability qHTS
# Method in brief: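 Human neuroblastoma line, 40 h exposure at 37 °C, ATP quantified via luciferase luminescence; DMSO and 100 uM tamoxifen define 0 and 100% inhibition for AC50 fitting.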
# [5] = Cell Viability - NIH 3T3 (AID 541); details: NIH 3T3 cell viability, qHTS; activity change, negative = cytotoxicity: at 92.2 µM (top of the series);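 further: plate controls were DMSO alone for no effect and tamoxifen positive control for full effect; nearly all actives have a fitted effect of over 25% in size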
# Method in brief: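 In this cytotoxicity screen, acute toxicity is scored as an ATP drop measured by CellTiter-Glo in NIH 3T3 fibroblasts following a 40 hr, 37 °C incubation with compound.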
# [6] = Cell Viability - LYMP2-025 (AID 976);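 further: cells exposed to compound for 24 h at 37 °C; plate controls were DMSO only for no effect and tetraoctylammonium bromide control for full effect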
# Method in brief: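 Luminescent ATP readout after 24 hr treatment of a human lymphoblastoid line (LYMP2-025, 2500 cells/well, 37 C). Reagent developed 30 min at room temperature; AC50 fitted with the Hill equation.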
# [7] = biological target: Glucocorticoid receptor (Homo sapiens) (UniProt P04150); experiment: qHTS assay for small molecule agonists of glucocorticoid receptor signaling (AID 588532; active means well fitted curve in the direction sought with a large enough effect in the signal ratio, with a control signal flat; the % refers to the signal ratio;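 further: 100% = dexamethasone at 0.1 µM and 0% = DMSO only wells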); details: HeLa MMTV-bla, beta-lactamase ratio, agonist, 18 h; stronger effect = higher value; percent of dexamethasone control, DMSO zero
# Sequence of Glucocorticoid receptor (Homo sapiens) (P04150 whole entry, looked up): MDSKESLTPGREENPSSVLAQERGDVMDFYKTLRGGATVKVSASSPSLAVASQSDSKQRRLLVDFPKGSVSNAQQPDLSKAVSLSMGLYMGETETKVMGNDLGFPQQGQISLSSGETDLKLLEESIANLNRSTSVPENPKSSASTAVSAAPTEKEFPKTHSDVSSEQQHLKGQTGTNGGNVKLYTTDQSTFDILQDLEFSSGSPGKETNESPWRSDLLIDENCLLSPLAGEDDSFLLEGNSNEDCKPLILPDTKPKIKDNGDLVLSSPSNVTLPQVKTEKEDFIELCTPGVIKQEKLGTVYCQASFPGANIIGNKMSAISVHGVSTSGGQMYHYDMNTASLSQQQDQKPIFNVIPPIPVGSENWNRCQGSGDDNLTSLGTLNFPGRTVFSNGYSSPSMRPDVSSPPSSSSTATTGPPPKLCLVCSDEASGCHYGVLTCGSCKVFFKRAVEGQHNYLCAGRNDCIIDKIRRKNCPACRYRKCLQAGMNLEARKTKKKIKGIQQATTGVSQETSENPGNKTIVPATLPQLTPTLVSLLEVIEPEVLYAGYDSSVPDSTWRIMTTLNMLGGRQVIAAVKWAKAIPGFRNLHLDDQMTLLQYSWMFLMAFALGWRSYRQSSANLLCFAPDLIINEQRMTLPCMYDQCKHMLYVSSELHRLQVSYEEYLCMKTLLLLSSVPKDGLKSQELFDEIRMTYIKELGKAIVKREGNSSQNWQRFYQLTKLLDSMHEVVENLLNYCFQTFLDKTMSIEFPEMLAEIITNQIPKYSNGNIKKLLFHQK
# Method in brief: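 MMTV-bla HeLa, beta-lactamase reporter; medium with 1% charcoal/dextran-stripped FBS; cpds up to 92 uM, 18 h, 37 C; CCF4 readout 460/530 nm; Hill fit → EC50, efficacy vs 0.1 uM dexamethasone = 100%.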
# [8] = biological target: ATP-dependent 6-phosphofructokinase (Trypanosoma brucei brucei) (UniProt O15648); experiment: qHTS Assay to Find Inhibitors of T. brucei phosphofructokinase: hit validation (AID 492961);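 further: luminescence reports ADP formed as PFK phosphorylates fructose-6-phosphate with ATP; on the % scale 0 is the no-effect control and ±100 the full control effect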
# Sequence of ATP-dependent 6-phosphofructokinase (Trypanosoma brucei brucei) (O15648 whole entry, looked up): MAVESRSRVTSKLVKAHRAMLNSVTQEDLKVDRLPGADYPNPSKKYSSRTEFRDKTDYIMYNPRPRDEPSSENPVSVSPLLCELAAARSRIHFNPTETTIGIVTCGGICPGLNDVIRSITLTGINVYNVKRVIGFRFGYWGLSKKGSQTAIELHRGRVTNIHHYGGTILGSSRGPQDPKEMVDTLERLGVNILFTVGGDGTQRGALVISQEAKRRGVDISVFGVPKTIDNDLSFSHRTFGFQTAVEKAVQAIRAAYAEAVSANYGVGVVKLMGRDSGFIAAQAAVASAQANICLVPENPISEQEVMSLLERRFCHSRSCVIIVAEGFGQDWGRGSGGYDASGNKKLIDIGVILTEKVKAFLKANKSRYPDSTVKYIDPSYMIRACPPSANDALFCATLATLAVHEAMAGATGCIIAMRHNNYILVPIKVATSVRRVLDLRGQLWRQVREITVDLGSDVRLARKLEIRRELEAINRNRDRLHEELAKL
# Method in brief: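 PFK 1.25 nM, F6P 0.5 mM, ATP 0.1 mM, MgCl2 5 mM, 0.1 M TEA pH 8.0, Tween20 0.01%, BSA 0.1%; 45 min RT. ADP-Glo two-step detection, luminescence. qHTS titration; curve fitting with curve-class categorization.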
# [9] = qHTS profiling for inhibitors of Plasmodium falciparum proliferation (AID 504749);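 further: 0% = DMSO vehicle and full inhibition = artemisinin control; nearly all actives have a fitted effect of over 60% in size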; details: P. falciparum in erythrocytes, SYBR Green DNA, 72 h, at 28.7 µM (top of the series)
# Method in brief: (§1)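 Fluorescence of SYBR Green-bound parasite DNA, read at 485/535 nm, served as the growth measure. Infected erythrocytes were cultured with compound 72 h; artemisinin (0.29 uM) and DMSO wells defined the normalization range.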
# CP192 = experiment: as above; details: P. falciparum in erythrocytes, SYBR Green DNA, 72 h; series mostly up to 28.7 µM
# Method in brief: as §1
# CP194 = experiment: as above; details: P. falciparum in erythrocytes, SYBR Green DNA, 72 h; series mostly up to 28.7 µM
# Method in brief: as §1
# CP291 = experiment: as above; details: P. falciparum in erythrocytes, SYBR Green DNA, 72 h; series mostly up to 28.7 µM
# Method in brief: as §1
# W2 = experiment: as above; details: P. falciparum in erythrocytes, SYBR Green DNA, 72 h; series mostly up to 28.7 µM
# Method in brief: as §1
# [10] = biological target: Bile acid receptor (Homo sapiens) (UniProt Q96RI1); experiment: qHTS assay for small molecule antagonists of farnesoid X receptor signaling (AID 588526; calls by dose curve; further: on the % scale 0 is the no-effect control and ±100 the full control effect)
# Sequence of Bile acid receptor (Homo sapiens) (Q96RI1 whole entry, looked up): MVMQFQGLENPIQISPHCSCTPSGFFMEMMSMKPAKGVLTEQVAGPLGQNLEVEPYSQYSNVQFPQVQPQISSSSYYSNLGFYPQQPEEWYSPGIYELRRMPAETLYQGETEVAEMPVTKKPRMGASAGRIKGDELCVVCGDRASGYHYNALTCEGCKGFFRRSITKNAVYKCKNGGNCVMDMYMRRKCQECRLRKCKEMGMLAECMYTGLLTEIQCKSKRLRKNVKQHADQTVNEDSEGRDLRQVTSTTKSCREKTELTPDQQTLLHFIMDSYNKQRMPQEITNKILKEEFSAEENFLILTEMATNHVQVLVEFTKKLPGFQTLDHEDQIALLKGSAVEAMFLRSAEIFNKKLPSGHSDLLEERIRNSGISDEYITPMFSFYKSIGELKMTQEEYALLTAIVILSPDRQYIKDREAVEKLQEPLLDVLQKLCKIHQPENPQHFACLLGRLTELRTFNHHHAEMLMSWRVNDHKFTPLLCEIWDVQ
# Method in brief: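 Concentration-response titrations were fitted to the Hill equation for half-maximal inhibition and maximal response, with data normalised to 50 uM chenodeoxycholic acid and DMSO control wells. Cells: FXR-UAS-bla HEK293T, dialyzed FBS.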
# [11] = qHTS assay for small molecule antagonists of peroxisome proliferator-activated receptor delta signaling (AID 588535; active means well fitted inhibition curve with a large enough effect in the signal ratio, with a control signal flat, not every such curve was filed as active; the % refers to the signal ratio;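 on max response: cells co-treated with a PPAR-delta agonist as stimulator during compound exposure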); details: HEK293T PPARd-UAS-bla, beta-lactamase FRET ratio, 18 h; 460 nm channel
# Method in brief: (§2)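 Compounds tested in titration on PPAR-delta-UAS-bla HEK293T cells grown in charcoal/dextran-stripped serum (2%); beta-lactamase activity read via CCF4 emission at 460 and 530 nm.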
# [12] = biological target: Peroxisome proliferator-activated receptor delta (Homo sapiens) (UniProt Q03181); experiment: as above
# Sequence of Peroxisome proliferator-activated receptor delta (Homo sapiens) (Q03181 whole entry, looked up): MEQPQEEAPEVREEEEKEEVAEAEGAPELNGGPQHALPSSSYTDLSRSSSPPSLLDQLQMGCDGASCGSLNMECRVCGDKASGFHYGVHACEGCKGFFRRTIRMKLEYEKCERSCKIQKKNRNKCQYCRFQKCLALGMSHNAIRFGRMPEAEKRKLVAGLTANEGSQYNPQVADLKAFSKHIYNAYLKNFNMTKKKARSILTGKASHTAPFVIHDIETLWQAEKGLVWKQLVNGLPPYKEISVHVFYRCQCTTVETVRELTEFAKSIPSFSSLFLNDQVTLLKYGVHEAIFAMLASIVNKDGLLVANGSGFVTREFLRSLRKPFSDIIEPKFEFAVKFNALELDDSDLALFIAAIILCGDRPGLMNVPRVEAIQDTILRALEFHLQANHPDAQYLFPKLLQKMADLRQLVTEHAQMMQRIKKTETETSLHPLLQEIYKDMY
# Method in brief: as §2
# [13] = qHTS assay for small molecule agonists of the antioxidant response element (ARE) signaling pathway measured by Nrf2-dependant transcriptional activity - cell viability counter screen (AID 720653; active means well fitted curve in the direction sought with a large enough effect in the repeat runs; an effect the other way counts as inactive or inconclusive; further: on the % scale 0 is the no-effect control and ±100 the full control effect); details: ARE-bla HepG2 viability, CellTiter-Glo ATP luminescence, 16 h; max response: stronger effect = lower value
# Method in brief: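 ARE-bla HepG2 cells (2,000/well) rested 5 hrs at 37C/5% CO2, then exposed to compounds in DMSO for 16 hrs. Viability was read in the same wells as intracellular ATP by luminescence, 30 min at room temperature after reagent addition.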
# [14] = Cell Viability - BJ (AID 421; calls by dose curve;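 further: potency means the concentration at half of the fitted maximal effect; cells exposed to compound for 40 hours at 37 °C before readout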); details: BJ fibroblast viability, qHTS
# Method in brief: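 Quantitative HTS: ATP depletion in BJ cells after 40 hr compound exposure in complete culture medium, detected with CellTiter-Glo; AC50 from standard Hill fits.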
# [15] = Cell Viability - Hek293 (AID 427;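 active means compounds whose dose-response curve shows a full or clear partial loss of cell viability, called from curve shape rather than a numeric limit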;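 further: potency means the concentration at half of the fitted maximal effect; cells exposed to compound for 40 hours at 37 °C before reading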); details: qHTS
# Method in brief: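 AC50 values derive from Hill-modelled concentration-response of ATP-based luminescence, normalized between DMSO-only and 100 uM tamoxifen controls. Cells were exposed in complete culture medium for 40 hr at 37 °C before detection.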
# [16] = qHTS assay to identify small molecules that stimulate interleukin-8 (IL-8) secretion (AID 651758; active means well fitted activation curve with a large enough effect in the signal ratio; the % refers to the signal ratio; further: potency means the concentration at half of the fitted maximal effect; on activation: 0% is about no effect)
# Method in brief: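 Quantitative HTS in THP-1 monocytic cells at 2000 cells per well, with 16 hrs compound incubation at 37 C. IL-8 in the medium was then quantified by HTRF immunoassay, read after 1-3 hrs at room temperature.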
structure (smiles),measurement,setting,value
COCCn1c(=O)c(-c2cccs2)nc2cnc(N3CCNCC3)nc21,Potency,[1],2 µM (active)
COCCNc1ncnc2ccc(-c3ccccc3OC)cc12,Potency,[2],5.01 µM (active)
C=C(C)C1CC=C(C)C(O)C1 (stereo not given),Potency,[3],> 92 µM (inactive)
same,Potency,[4],> 92 µM (inactive)
same,Potency,[5],inactive
same,Potency,[6],inactive
same,activation,[7],0.682% (inactive)
COc1ccc2[nH]cc(CCNc3ncncc3-c3ccccc3C)c2c1,Potency,[2],0.0501 µM (active)
CC(=O)OC1CC2CCC1(C)C2(C)C (stereo not given),outcome,[8],inactive
same,"activity, negative = inhibition",[9]; parasite line A,6.76% (inactive)
same,"activity, negative = inhibition",[9]; parasite line B,13.6% (inactive)
same,Potency,CP192,inactive
same,Potency,CP194,inactive
same,Potency,CP291,inactive
same,Potency,W2,inactive
C=CC(C)(CCC=C(C)C)OC(C)=O (stereo not given),outcome,[10],inactive
same,max response,[11],-1.31%
same,Potency,[12],inactive
same,max response,[13],-13.5% (inactive)
CC1=C2[C@H](/C=C(\C)C(=O)O)CC[C@@H](C)[C@H]2CC1,Potency,[14],> 92 µM (inactive)
same,Potency,[15],> 92 µM (inactive)
same,Potency,[5],inactive
same,outcome,[10],inactive
CCCCCCCCCCCCCC(=O)O,Potency,[14],> 92 µM (inactive)
same,outcome,[10],inactive
same,activation,[7],-3.49% (inactive) and -3.58% (inactive)
C=CC(=C)CCC=C(C)C,Potency,[3],> 92 µM (inactive)
same,max response,[11],-12.1%
same,Potency,[12],inactive
same,Potency,[16],inactive
COc1cc(/C=C/c2ccccc2)oc(=O)c1,Potency,[4],> 92 µM (inactive)
same,Potency,[6],inactive
same,activation,[7],1.13% (inactive)
same,max response,[11],-19.2%
same,Potency,[12],inactive
COc1ccc(/C=C/c2cc(OC)cc(=O)o2)cc1,Potency,[15],> 92 µM (inactive)
same,outcome,[10],inactive
same,Potency,[16],66.8 µM (active)
same,max response,[13],11.1% (inactive)
O=c1cc(-c2ccc(O)c(O)c2)oc2cc(O[C@@H]3O[C@@H](CO)[C@@H](O)[C@@H](O)[C@H]3O)cc(O)c12,Potency,[1],inactive
